Consider 50 compounds from ChEMBL document CHEMBL1157539, “Thousands of chemical starting points for antimalarial lead identification” (Nature, 2010).

The structures appear in SMILES notation.

Broadly, the Inhibition is the change of the read-out against control, counted positive when it falls. Lower therefore signals little suppression.

Type in all cases: functional
The subject of assay [1] is Plasmodium falciparum. Nature of the assay: GSK_TCMDC: Inhibition of Plasmodium falciparum 3D7 in whole red blood cells, using parasite LDH activity as an index of growth. Test compounds present at 2uM.
Assay [2] relates to Plasmodium falciparum. As to the kind of experiment: GSK_TCMDC: Inhibition of Plasmodium falciparum Dd2 in whole red blood cells, using parasite LDH activity as an index of growth. Test compounds present at 2uM.
A further assay relates to HepG2. Nature of the assay: GSK_TCMDC: Percent inhibition of human HepG2 cell line. Test compounds present at 10uM.

Take `N#Cc1cccc(C(=O)Nc2cccc(-c3cccc(CN4CCNCC4)c3)c2)c1.O=C(O)C(F)(F)F`: the Inhibition is 89% with Plasmodium falciparum [1], 10% with Plasmodium falciparum [2] and 37% with HepG2.

As to `Cc1cccc2nc(-c3ccc(-c4cccc(CN5CCN(CCO)CC5)c4)cc3)[nH]c12.O=C(O)C(F)(F)F`, the figures for the Inhibition in the assay with Plasmodium falciparum [1], in the assay with Plasmodium falciparum [2] and in the assay with HepG2 were 100%, 55% and 20%, respectively.

With `CC(C)N1CCN(C(CN2CCN(CCCOc3ccc4nonc4c3)CC2)c2ccc(F)cc2)CC1.Cl` (stereo not given), the figures for the Inhibition in the assay on Plasmodium falciparum [1], with Plasmodium falciparum [2] and in the assay on HepG2 were 97%, 40% and 0%, respectively.

With `CC(C)(CNCCOc1ccc(Cl)cc1)c1nc(-c2ccnc(N)n2)c(-c2ccc(Cl)c(O)c2)[nH]1.Cl`, the Inhibition is reported as 97% in the assay with Plasmodium falciparum [1], 19% in the assay with Plasmodium falciparum [2] and 45% in the assay on HepG2.

With `CN1CCCC(CN2CCN(Cc3ccc(-c4cccc(-c5nc6cc(F)ccc6[nH]5)c4)cc3)CC2)C1.O=C(O)C(F)(F)F` (stereo not given), the Inhibition with Plasmodium falciparum [1] is 100%; in the assay on Plasmodium falciparum [2] it was 99%; in the assay with HepG2, 92%.

Take `O=C(Cc1ccc(NC(=O)c2ccc(O)c(-c3ccc(Cl)c(Cl)c3)c2)cc1)NCCc1ccc(Cl)c(Cl)c1`: the figures for the Inhibition in the assay on Plasmodium falciparum [1], in the assay on Plasmodium falciparum [2] and in the assay with HepG2 were 99%, 88% and 0%, respectively.

Turning to `Cc1cc2nc(-c3ccc(/C=C/C(=O)NC4CCN(Cc5ccccc5)CC4)cc3)[nH]c2cc1C`, the Inhibition was found to be 98% in the assay on Plasmodium falciparum [1], 89% in the assay on Plasmodium falciparum [2] and 18% in the assay on HepG2.

As to `O=C(Nc1ccc(-c2ccccc2)c(OCCN2CCNCC2)c1)c1ccc(-c2ccc(Cl)cc2)cc1`, the Inhibition came out at 96% with Plasmodium falciparum [1], 31% with Plasmodium falciparum [2] and 92% in the assay with HepG2.

Take `Cc1cc(OCCCN2CCC(NS(=O)(=O)c3cccc(Br)c3)CC2)c2ccccc2n1`: the Inhibition in the assay on Plasmodium falciparum [1] came to 95%; in the assay on Plasmodium falciparum [2], 28%; in the assay on HepG2, 28%.

Regarding `Cc1ccc2c(=NN=Cc3ccc(Cl)cc3)cc(C)[nH]c2c1`, the Inhibition in the assay on Plasmodium falciparum [1] was 100%; in the assay with Plasmodium falciparum [2], 34%; in the assay with HepG2, 0%.

Take `CCOC(=O)C(C(=O)OCC)c1nc(C)ns1`: the Inhibition in the assay on Plasmodium falciparum [1] is listed as 99%; in the assay on Plasmodium falciparum [2] it was 0%; in the assay with HepG2, 10%.

With `CCCCNCc1ccc(OCc2cccc(COc3ccc(CNCCCC)cc3)c2)cc1.Cl`, the Inhibition is listed as 100% in the assay on Plasmodium falciparum [1], 35% with Plasmodium falciparum [2] and 98% with HepG2.

On to `O=C(NCCCCN1CCC(c2ccc(-c3ccco3)cc2)CC1)c1ccc(NC(=O)c2ccc(Cl)cc2)cc1`, for which the values for the Inhibition in the assay with Plasmodium falciparum [1], in the assay with Plasmodium falciparum [2] and with HepG2 were 100%, 97% and 26%, respectively.

Take `N#Cc1ccccc1S(=O)(=O)N1CCCC(CNC(=O)[C@H](CC2CCCCC2)NC(=O)c2cc3ccccc3s2)C1` (stereo not given in full): the results for the Inhibition with Plasmodium falciparum [1], in the assay with Plasmodium falciparum [2] and in the assay with HepG2 were 97%, 92% and 9%, respectively.

Turning to `C[C@@H](NC(=O)NC(CCN1CCC2(CC1)CN(S(C)(=O)=O)c1ccccc12)c1ccc(Cl)c(Cl)c1)c1ccccc1` (stereo not given in full), the Inhibition in the assay on Plasmodium falciparum [1] worked out at 92%; in the assay on Plasmodium falciparum [2] it was 88%; in the assay on HepG2 it was 15%.

Consider `OC1CCN(c2cc(-c3ccccn3)nc(-c3ccccn3)n2)CC1`, for which the Inhibition in the assay with Plasmodium falciparum [1] came to 83%; in the assay with Plasmodium falciparum [2], 97%; with HepG2 it was 43%.

Consider `CC(C)CCNc1nc2ccccc2nc1Nc1cccc(C(F)(F)F)c1`, for which the Inhibition is 98% in the assay on Plasmodium falciparum [1], 99% in the assay on Plasmodium falciparum [2] and 12% with HepG2.

Take `CN1CCN(S(=O)(=O)c2ccc3nccc(Nc4ccc(Oc5ccccc5)cc4)c3c2)CC1.Cl`: the Inhibition with Plasmodium falciparum [1] came out at 98%; in the assay with Plasmodium falciparum [2] it was 91%; with HepG2, 0%.

For `CCC[C@@H]([C@@H](CC1CCC(C)CC1)C(=O)N[C@@H](CCCCNC(=O)c1ccccn1)C(=O)Nc1nccs1)N(O)C=O` (stereo not given in full), the Inhibition with Plasmodium falciparum [1] was 100%; in the assay on Plasmodium falciparum [2], 79%; with HepG2, 25%.

As to `CC(C)CNCc1cccc(-c2ccc(CN(C(=O)NCCc3ccccc3)C3CCN(Cc4ccccc4)CC3)cc2)c1.O=C(O)C(F)(F)F`, the Inhibition is 98% in the assay with Plasmodium falciparum [1], 47% in the assay with Plasmodium falciparum [2] and 99% with HepG2.

As to `Cn1c2c(c3ccccc31)CN(CCC1(c3ccc(Cl)c(Cl)c3)CN(C(=O)Cc3ccccc3)CCO1)CC2` (stereo not given), the Inhibition in the assay with Plasmodium falciparum [1] is 95%; with Plasmodium falciparum [2], 91%; in the assay on HepG2 it was 22%.

Take `CC1CCCCN1CCCNc1nc(NCc2ccccc2)c2ccccc2n1` (stereo not given): the figures for the Inhibition in the assay with Plasmodium falciparum [1], in the assay on Plasmodium falciparum [2] and in the assay on HepG2 were 95%, 14% and 24%, respectively.

For the compound `COc1cc(F)c2ncc(Cl)c(CCN3CCC(NCc4ccc5c(c4)NC(=O)CS5)CC3)c2c1.Cl`, the Inhibition was determined as 100% in the assay with Plasmodium falciparum [1], 85% in the assay on Plasmodium falciparum [2] and 27% in the assay with HepG2.

Turning to `Cc1onc(-c2ccccc2)c1-c1nc(NC2CCCC(C)C2)no1` (stereo not given), the Inhibition is listed as 100% with Plasmodium falciparum [1], 46% with Plasmodium falciparum [2] and 22% in the assay on HepG2.

In the case of `CC(C)(C)OC(=O)NCc1ccc(Nc2nnc(-c3ccc(OCC(=O)NCc4ccc(C(C)(C)C)cc4)c([N+](=O)[O-])c3)o2)cc1`, the Inhibition in the assay on Plasmodium falciparum [1] is reported as 96%; in the assay on Plasmodium falciparum [2], 82%; in the assay on HepG2 it was 10%.

For `O=C(Nc1ccc(-c2nc3ccccc3[nH]2)cc1)c1ccc(S(=O)(=O)N2CCCCC2)cc1`, the Inhibition came out at 95% in the assay on Plasmodium falciparum [1], 6% with Plasmodium falciparum [2] and 23% in the assay with HepG2.

Turning to `Cc1cc(N[C@@H](Cc2ccccc2)C(=O)NCc2cccs2)nc(NCCc2ccccc2)n1.O=C(O)C(F)(F)F`, the results for the Inhibition with Plasmodium falciparum [1], in the assay on Plasmodium falciparum [2] and in the assay with HepG2 were 92%, 61% and 6%, respectively.

Regarding `O=C(N[C@@H](Cc1ccccc1)C(=O)NCCN1CCCC1)c1ccc(O)c(-c2ccc(Cl)c(Cl)c2)c1`, the Inhibition was determined as 95% in the assay with Plasmodium falciparum [1], 46% in the assay on Plasmodium falciparum [2] and 8% in the assay with HepG2.

With `COc1ccc2nccc([C@@H](O)CN3CCC(NCc4ccc5cccc(O)c5n4)CC3)c2n1.CS(=O)(=O)O`, the values for the Inhibition in the assay on Plasmodium falciparum [1], with Plasmodium falciparum [2] and with HepG2 were 94%, 13% and 8%, respectively.

Turning to `Cc1ccc(C2(CN3CCC(NC(=O)c4n[nH]cc4Cl)CC3)CCCCC2)cc1`, the Inhibition is listed as 97% in the assay with Plasmodium falciparum [1], 96% in the assay on Plasmodium falciparum [2] and 0% in the assay on HepG2.

As for `COc1ccc(C(C(=O)NC2CCN(C[C@H](O)c3ccnc4ccc(OC)cc34)CC2)N2CCN(c3ccc(Cl)c(Cl)c3)CC2)cc1` (stereo not given in full), the Inhibition in the assay on Plasmodium falciparum [1] is 100%; with Plasmodium falciparum [2] it was 79%; with HepG2, 12%.

For `Cc1ccc(NC(=O)c2cc(S(=O)(=O)NC(C)(C)C)ccc2C)nc1`, the Inhibition in the assay with Plasmodium falciparum [1] was 86%; with Plasmodium falciparum [2] it was 80%; in the assay on HepG2, 0%.

Turning to `O=S(=O)(c1c(Cl)cc(Cl)cc1Cl)N1CCCCC(c2ccc(Cl)cc2)=N1`, the results for the Inhibition in the assay with Plasmodium falciparum [1], with Plasmodium falciparum [2] and in the assay on HepG2 were 95%, 93% and 11%, respectively.

On to `O=C(O)C(F)(F)F.c1ccc(CNCc2ccc(-c3cccc(-c4nc5ccccc5[nH]4)c3)cc2)cc1`, for which the Inhibition in the assay on Plasmodium falciparum [1] was found to be 100%; in the assay with Plasmodium falciparum [2], 78%; in the assay on HepG2 it was 55%.

For `CNC(=O)CC(=O)NCCc1ccc(Cl)cc1`, the Inhibition stood at 99% in the assay on Plasmodium falciparum [1], 1% in the assay on Plasmodium falciparum [2] and 0% in the assay with HepG2.

In the case of `O=[N+]([O-])c1ccc(/C=N/Nc2cc(-c3ccccc3)nc3ccccc23)o1`, the Inhibition is reported as 93% with Plasmodium falciparum [1], 49% with Plasmodium falciparum [2] and 48% with HepG2.

Turning to `O=C(CC(=O)C(F)(F)F)c1ccccc1[N+](=O)[O-]`, the Inhibition with Plasmodium falciparum [1] is recorded as 97%; in the assay with Plasmodium falciparum [2] it was 95%; with HepG2, 65%.

Take `CN1CCC(NCc2cccc(-c3ccc(S(=O)(=O)NCc4ccccc4)c(F)c3)c2)CC1.O=C(O)C(F)(F)F`: the Inhibition came out at 99% with Plasmodium falciparum [1], 99% in the assay on Plasmodium falciparum [2] and 94% in the assay with HepG2.

Consider `O=C(Nc1ccc(Cl)c(C(F)(F)F)c1)c1ccc(C(=O)Nc2ccc(Cl)c(C(F)(F)F)c2)cc1`, for which the figures for the Inhibition in the assay on Plasmodium falciparum [1], in the assay on Plasmodium falciparum [2] and in the assay on HepG2 were 88%, 27% and 9%, respectively.

For the compound `CCOc1ccccc1CCNCC1CCN(CC2CCCCC2)CC1.O=C(O)C(F)(F)F`, the Inhibition in the assay on Plasmodium falciparum [1] was 84%; in the assay with Plasmodium falciparum [2], 59%; in the assay on HepG2, 35%.

As for `Cc1[nH]c(/C=C2\C(=O)Nc3ccc(S(=O)(=O)Cc4c(Cl)cccc4Cl)cc32)c(C)c1C(=O)N1CCC[C@@H]1CN1CCCC1` [PHA-665752], the Inhibition in the assay on Plasmodium falciparum [1] is given as 85%; in the assay on Plasmodium falciparum [2], 92%; in the assay on HepG2, 33%.

For `O=S(=O)(c1cccc(Br)c1)N1CCCCC(c2ccc(C(F)(F)F)cc2)=N1`, the Inhibition is recorded as 91% in the assay on Plasmodium falciparum [1], 92% in the assay on Plasmodium falciparum [2] and 30% in the assay on HepG2.

On to `O=C(Nc1ccc(-c2nc3ccccc3[nH]2)cc1)C1CCCN(C2CCC2)C1` (stereo not given), for which the Inhibition with Plasmodium falciparum [1] was 90%; in the assay with Plasmodium falciparum [2] it was 5%; in the assay on HepG2, 0%.

With `CCCn1c(=N)c(C(=O)NCCc2ccccc2)cc2c(=O)n3cccc(C)c3nc21`, the Inhibition is listed as 100% in the assay on Plasmodium falciparum [1], 64% in the assay with Plasmodium falciparum [2] and 8% in the assay on HepG2.

In the case of `COc1ccc(CCNc2nc(N)c3cc(OC)c(OC)cc3n2)cc1.Cl`, the results for the Inhibition in the assay with Plasmodium falciparum [1], with Plasmodium falciparum [2] and with HepG2 were 100%, 1% and 16%, respectively.

Take `O=C(Nc1ccc(-c2csc(-c3nc4ccccc4[nH]3)c2)cc1)Nc1ccc(F)c(F)c1F`: the figures for the Inhibition with Plasmodium falciparum [1], in the assay on Plasmodium falciparum [2] and in the assay on HepG2 were 100%, 64% and 67%, respectively.

With `COc1ccc(-c2ccc(NC(=O)c3cccc(Cl)c3)cc2)cc1CN1CCCC1.O=C(O)C(F)(F)F`, the Inhibition in the assay on Plasmodium falciparum [1] is given as 100%; in the assay on Plasmodium falciparum [2], 84%; with HepG2 it was 35%.

In the case of `Cn1cncc1CCCN(Cc1ccc(-c2ccc(C(F)(F)F)cc2)cc1)C(=O)Cn1c(CCc2cccc(F)c2F)cc(=O)c2cccnc21`, the Inhibition in the assay on Plasmodium falciparum [1] was 85%; in the assay with Plasmodium falciparum [2] it was 59%; in the assay with HepG2, 17%.

In the case of `CC(=O)N(C)c1cccc(C(=O)Nc2cccc(-c3cccc(-c4nc5cc(C(F)(F)F)ccc5[nH]4)c3)c2)c1`, the Inhibition with Plasmodium falciparum [1] came to 97%; in the assay on Plasmodium falciparum [2], 41%; in the assay with HepG2 it was 49%.

As to `COC(=O)C(=C(C)C)N1C(=O)[C@@H](NC(=O)OCc2ccccc2)[C@H]1SS[C@@H]1[C@H](NC(=O)OCc2ccccc2)C(=O)N1C(C(=O)OC)=C(C)C`, the Inhibition is given as 97% with Plasmodium falciparum [1], 96% with Plasmodium falciparum [2] and 18% with HepG2.
